Source: PubChem BioAssay AID1851 (National Center for Advancing Translational Sciences (NCATS), 2009)
Among all 16,000 compounds or so, about 5,100 (32%) were called active. Inconclusive results (about 25%) are left out. Calls follow the shape of the dose curve; as a rule, active = well fitted curve in the direction sought with a large enough effect; inconclusive = small, poorly fitted or top-dose-only effect, or effect the other way; inactive = no such curve, though single readings can be large or run the other way. This is one part of the list.
% is scaled to controls: 0 for no effect and ±100 for the full control effect.

These compounds were tested against Cytochrome P450 3A4 (Homo sapiens) (UniProt P08684) (assay: Cytochrome panel assay with activity outcomes). Details: recombinant CYP, pro-luciferin dealkylation, luminescence, p450-cyp3a4; series mostly up to 57.1 µM.
Sequence of Cytochrome P450 3A4 (Homo sapiens) (P08684 whole entry, looked up): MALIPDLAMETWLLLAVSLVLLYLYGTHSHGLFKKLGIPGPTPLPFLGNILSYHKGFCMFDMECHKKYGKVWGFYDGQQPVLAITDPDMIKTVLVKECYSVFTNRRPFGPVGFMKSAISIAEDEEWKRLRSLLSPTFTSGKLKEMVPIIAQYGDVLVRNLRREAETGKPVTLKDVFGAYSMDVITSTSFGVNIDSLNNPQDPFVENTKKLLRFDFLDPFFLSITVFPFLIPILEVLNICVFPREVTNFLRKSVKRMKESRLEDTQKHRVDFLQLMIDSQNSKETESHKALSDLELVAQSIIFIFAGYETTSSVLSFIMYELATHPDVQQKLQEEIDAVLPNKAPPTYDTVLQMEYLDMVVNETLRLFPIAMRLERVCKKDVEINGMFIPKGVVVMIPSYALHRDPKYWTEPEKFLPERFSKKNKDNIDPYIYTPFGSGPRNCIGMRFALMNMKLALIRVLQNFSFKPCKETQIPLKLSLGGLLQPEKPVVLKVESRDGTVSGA
With `CC(C)(C)c1cc(/C=C(\C#N)C(N)=S)cc(C(C)(C)C)c1O` the AC50 was 3.98 µM (active). For `CCOC(=O)N/N=C1/C[C@@H](O)[C@@H](O)[C@@H]2[C@@H]3C(=O)N(C4CCCCC4)C(=O)[C@H]3CC[C@H]12`, the activity, negative = inhibition was -24.5% [at 11.4 µM] (inactive). In the case of `COc1ccc(OC(=O)c2ccncc2)cc1`, the AC50 is reported as “inactive”. For `COc1ncc2nc(-c3cn(C)c4ccccc34)c(=O)n(Cc3ccc(F)cc3)c2n1`, the AC50 was 6.31 µM (active). `CC(CC(=O)O)(CC(=O)O)C(=O)O` was tested, and the activity, negative = inhibition was -8.15% [at 11.4 µM] (inactive). For `CC(=O)Nc1ccc(S(=O)(=O)N=S(C)C)cc1`, the AC50 was “inactive”. In the case of `Cc1cc(=O)oc(C)c1C(=O)NCCCN1CCN(c2ccc(F)cc2)CC1`, the AC50 is reported as “inactive”. With `O=C(Nc1ccc(S(=O)(=O)N2CCCCC2)cc1)c1ccc(CN2CCc3ccccc3C2)cc1` the AC50 was “inactive”. `CNc1ncnc2ccc(-c3ccccc3OC)cc12` was tested, and the AC50 was 20 µM (active). For `Cn1nnnc1SCc1ccc(C(=O)Nc2ccc(Br)cc2)cc1`, the AC50 was “inactive”. For `COc1cccc(Cn2c(=O)c(CCc3ccccc3)nc3cnc(N4CCNCC4)nc32)c1`, the AC50 was 15.8 µM (active). `COc1ccccc1CNc1ncnc2ccc(-c3ccccc3OC)cc12` was tested, and the AC50 was 6.31 µM (active). In the case of `CCNc1nc(Oc2c(Cl)cccc2Cl)cc(C(F)(F)F)n1`, the AC50 is reported as “inactive”. With `c1ccc(CN2c3ccccc3-c3nc4ccccc4n3C2c2ccccn2)cc1` (centres undefined) the AC50 was 3.16 µM (active). For `C[N+](C)(C)CC[N+]1(C)Cc2c(Cl)c(Cl)c(Cl)c(Cl)c2C1`, the AC50 was “inactive”. In the case of `N#Cc1cccc(-c2nccc(NCc3cccs3)n2)c1`, the AC50 is reported as 10 µM (active). `N=C(N)SCc1ccc(Cl)cc1Cl` (tested in a mixture with another compound) was tested, and the activity, negative = inhibition was -3.48% [at 11.4 µM] (inactive). `CC1(C)SC(=S)N(NC(=O)Nc2ccccc2)C1N(O)C(=O)Nc1ccccc1` (centres undefined) was tested, and the AC50 was 2.51 µM (active). For `NC1=C2NC=N[C@@H]2N(C/C=C\c2ccccc2)C=N1`, the activity, negative = inhibition was -17.9% [at 11.4 µM] (inactive). `NCCCCCc1nnc(SCc2ccccc2Cl)o1` was tested, and the AC50 was “inactive”. In the case of `O=C1CCCN1c1ccc(S(=O)(=O)Oc2cccc(Cl)c2)cc1[N+](=O)[O-]`, the AC50 is reported as 12.6 µM (active). For `CCOc1cc(CNCCc2ccc(S(N)(=O)=O)cc2)ccc1OCc1ccc(Cl)cc1`, the AC50 was 0.398 µM (active). `CCOC(=O)c1nnn(-c2nonc2N)c1-c1ccccc1` was tested, and the AC50 was 15.8 µM (active). `COc1ccc(CNc2ncncc2-c2ccccc2CN(C)C)c(OC)c1` was tested, and the AC50 was 0.398 µM (active). With `C[C@@H](C(=O)NCc1cccc2ccccc12)[C@H]1C[C@]1(C)[C@H](NC(=O)OCc1ccccc1)c1ccccc1` the AC50 was 0.398 µM (active). In the case of `O=S(=O)(C[C@H](O)C(Cl)(Cl)Cl)NNc1ccccc1`, the activity, negative = inhibition is reported as -15.6% [at 11.4 µM] (inactive). In the case of `N/N=C1/c2ccccc2N[C@H]1OC(=O)Nc1ccccc1`, the activity, negative = inhibition is reported as -29.3% [at 11.4 µM] (inactive). In the case of `CC(=O)[C@@H](C)CCO[C@@]1(C)OCC[C@@H]1C`, the activity, negative = inhibition is reported as -5.36% [at 11.4 µM] (inactive). For `CC[N+](CC)(CC)CCOc1cccc(OCC[N+](CC)(CC)CC)c1OCC[N+](CC)(CC)CC`, the AC50 was “inactive”. In the case of `CC(C)(C)NC(=O)Cn1nnc(-c2ccccc2NC(=O)c2cnccn2)n1`, the AC50 is reported as 3.98 µM (active). With `N[C@@H](C(=O)O)c1ccc(C(=O)O)c(O)c1` the AC50 was “inactive”. In the case of `C=C(C)[C@@H]1CC=C(C(=O)O)CC1`, the AC50 is reported as “inactive”. For `CC(C)SC(=N)N`, the AC50 was “inactive”. In the case of `CN(Cc1ccco1)c1nc(-c2ccc3c(c2)OCO3)nc2ccccc12`, the AC50 is reported as 1.58 µM (active). For `CCCc1c(-c2ccc(O)cc2)nn(-c2ccc(O)cc2)c1-c1ccc(O)cc1`, the AC50 was 2.51 µM (active). In the case of `CN[C@@H](c1ccncc1)[C@@H](NC)c1ccncc1`, the AC50 is reported as 5.01 µM (active). In the case of `Cc1nc(C(=O)Nc2cccc(Cl)c2Cl)nn1-c1cc(OC(C)C)c(Cl)cc1Cl`, the AC50 is reported as “inactive”. In the case of `CSc1ccccc1N1CCN(C(=O)Nc2ccc3c(c2)NC(=O)CO3)CC1`, the AC50 is reported as “inactive”. `CC(C)Oc1ccc(N2CC(C(=O)OCC(=O)NCc3ccccc3)CC2=O)cc1` (centres undefined) was tested, and the activity, negative = inhibition was 1.29% [at 2.29 µM] (inactive). In the case of `CN(Cc1ccco1)c1cc(-c2ccoc2)ncn1`, the AC50 is reported as “inactive”. `CN(C(=S)Nc1ccccc1F)C1(c2ccccc2Cl)CCCCC1=O` (centres undefined) was tested, and the activity, negative = inhibition was -21.2% [at 2.29 µM] (inactive). `Cc1ccc(C(c2nnnn2C2CCCC2)N2CCN3CCCC3C2)cc1` (centres undefined) was tested, and the AC50 was 14.1 µM (active). For `CN(C)CCNS(=O)(=O)N(C)C`, the activity, negative = inhibition was -13.5% [at 11.4 µM] (inactive). For `CCn1c2ccccc2c2cnc(N=CN(C)C)c(C#N)c21`, the AC50 was 7.94 µM (active). For `Cc1ccccc1-n1nc2c(c1NC(=O)c1c(-c3ccccc3Cl)noc1C)CSC2`, the AC50 was 1.12 µM (active). `CCCS(=O)(=O)N1CCCC(C(=O)N2CCOCC2)C1` (centres undefined) was tested, and the AC50 was “inactive”. For `CC(=O)NCCNc1nc(-c2c(C)noc2C)nc2ccccc12`, the AC50 was 15.8 µM (active). For `S=c1[nH]nc(CCc2ccccc2)n1Cc1ccccc1`, the AC50 was 7.94 µM (active). For `COc1cc(C)cc2c(-c3c(O)cc(O)c4c3C[C@H](C)N[C@@H]4C)cc(-c3cc(-c4c(O)cc(O)c5c4C[C@H](C)N[C@@H]5C)c4cc(C)cc(OC)c4c3O)c(O)c12`, the activity, negative = inhibition was -3.16% [at 11.4 µM] (inactive). `CCc1cc2c(nc1CC)CCN(CC/C(C)=N/O[C@@H](C)c1cc(-c3c(C)cc(C)cc3C)no1)C2` was tested, and the AC50 was 3.98 µM (active). `CCN(CC)c1ncnc2c1sc1nc(C)cc(C)c12` was tested, and the AC50 was 12.6 µM (active). In the case of `O=C(c1ccccc1)c1c[nH]c(C(=O)NCc2cccnc2)c1`, the AC50 is reported as 4.47 µM (active). In the case of `N#Cc1ccc(CN2CC[C@@]3(CCCN(C(=O)c4cc(C(F)(F)F)cc(C(F)(F)F)c4)C3)C2)cc1`, the AC50 is reported as 5.01 µM (active). With `COCCNC(=O)CSc1ncnc2sccc12` the activity, negative = inhibition was 0.766% [at 2.29 µM] (inactive). For `C[C@H]1NC(=O)NC1=O`, the AC50 was “inactive”. `CCc1ccc(-c2ccc(C(=O)C(F)(F)F)[nH]2)cc1` was tested, and the AC50 was “inactive”. With `CC(C)OP(=O)(OC(C)C)C(NC(=O)c1ccc(Br)cc1)c1ccccc1` (centres undefined) the AC50 was 11.2 µM (active). With `Cc1cnc(CNc2ccnc(-c3ccccc3C(F)(F)F)n2)cn1` the AC50 was “inactive”. With `CC(C)(C)c1ccc(CN(Cc2ccco2)Cc2nnnn2C2CCCC2)cc1` the AC50 was 1.41 µM (active). `COc1ccccc1CNc1nc(-c2ccc3c(c2)OCO3)nc2ccccc12` was tested, and the AC50 was 1.26 µM (active). In the case of `c1csc(CNc2ncnc3ccc(-c4ccoc4)cc23)c1`, the AC50 is reported as 7.94 µM (active). In the case of `NC(=O)C[C@H](N)C(N)=O`, the activity, negative = inhibition is reported as 2.14% [at 11.4 µM] (inactive). `Clc1ccccc1-c1nccc(-n2ccnc2)n1` was tested, and the AC50 was 1.26 µM (active). For `COc1cc(-c2nc3ccccn3c2/N=C/c2ccccc2)ccc1O`, the AC50 was 7.08 µM (active). In the case of `CN(C)CCCn1cc(C2=C(c3c[nH]c4ccccc34)C(=O)NC2=O)c2ccccc21`, the AC50 is reported as 12.6 µM (active). With `C1CNCCOCCNCCN1` the AC50 was “inactive”. For `CSc1nnnc2ccccc12`, the activity, negative = inhibition was -8.64% [at 11.4 µM] (inactive). `Cc1ccc2nc(Nc3nc(-c4ccccc4)cc(=O)[nH]3)nc(C)c2c1` was tested, and the AC50 was 2.51 µM (active). `Cc1ccc(Oc2nnc(-c3ccccc3)cc2C#N)cc1` was tested, and the AC50 was “inactive”. With `O=C(Nc1cccc(OC(=O)c2ccco2)c1)c1ccco1` the activity, negative = inhibition was 3.14% [at 11.4 µM] (inactive). In the case of `Nc1nc2c(ncn2[C@@H]2C=C[C@@H](CO)C2)c(=O)[nH]1`, the activity, negative = inhibition is reported as -2.95% [at 11.4 µM] (inactive). With `CNc1ncncc1-c1ccc(C(=O)N(C)C)cc1` the AC50 was 5.01 µM (active). In the case of `CC(C)(C)c1ccc(OC(=O)Nc2ccc(O)c(C(=O)O)c2)cc1`, the activity, negative = inhibition is reported as -11.3% [at 11.4 µM] (inactive). With `Cn1cc(-c2nnc(-c3ccccc3)o2)c2ccccc21` the AC50 was 14.1 µM (active). `O=C(CC1C(=O)N(c2ccc(Cl)cc2)C(=S)N1CCc1ccncc1)Nc1ccc(F)cc1` (centres undefined) was tested, and the AC50 was 1.26 µM (active). In the case of `Cc1cc2cccc(C)c2nc1SCC(=O)N(C)c1nc(-c2ccccc2)cs1`, the AC50 is reported as “inactive”. With `Cc1ccc(-c2nc3c(=O)n(C)c4ccccc4c3o2)cc1` the AC50 was 7.08 µM (active). In the case of `O=C1c2ccccc2C(=O)N1CCCSc1ccccc1`, the activity, negative = inhibition is reported as -16.6% [at 11.4 µM] (inactive). With `COc1ccc(Oc2ncc3nc(-c4cc(F)cc(F)c4)c(=O)n(C)c3n2)cc1` the AC50 was 5.01 µM (active). For `COc1ccc(-c2nc3c([nH]2)c(=O)n(C)c(=O)n3C)c(OC)c1`, the AC50 was 1.58 µM (active). `C[C@@H](C(=O)O)c1ccc(C(=O)c2cccs2)cc1` was tested, and the AC50 was “inactive”. With `CC(C)[C@H](CO)Nc1nc(Nc2ccc(C(=O)O)c(Cl)c2)c2ncn(C(C)C)c2n1` the AC50 was “inactive”. With `Cn1cc(C(=O)c2ccc(Cl)cc2Cl)cc1C(=O)O` the AC50 was “inactive”. With `COc1ccc(C(=O)N2CCC[C@@]3(CCN(Cc4ccc(C#N)cc4)C3)C2)cc1` the AC50 was 10 µM (active). For `c1ccc2nc(C3=NCCN3)cnc2c1`, the AC50 was “inactive”. For `Cc1ccc(N=Nc2c(N)n(-c3ccccc3)[nH]c2=O)cc1`, the AC50 was 11.2 µM (active). In the case of `COC(=O)[C@@]1(Cc2ccc(OC)cc2)[C@H]2c3cc(C(=O)N4CCCC4)n(CCn4cc([N+](=O)[O-])nc4C)c3C[C@H]2CN1C(=O)c1ccccc1`, the AC50 is reported as 3.98 µM (active). `Cn1cc(-c2nc3cncnc3n(CCN)c2=O)c2ccccc21` was tested, and the AC50 was 12.6 µM (active). In the case of `Cc1ccccc1N1CCN(C(=O)c2ccccc2NC(=O)/C=C\C(=O)O)CC1`, the AC50 is reported as “inactive”. `COc1ccc2c(c1)c(CC(=O)O)c(C)n2C(=O)c1ccccc1` was tested, and the AC50 was “inactive”. `c1ccc2c(CN3CCN(Cc4c[nH]c5ccccc45)CC3)c[nH]c2c1` was tested, and the activity, negative = inhibition was -20.1% [at 11.4 µM] (inactive). In the case of `C[C@@H]1CCN=C(N)S1`, the AC50 is reported as “inactive”. In the case of `CC(C)CN1CCC2(CC1)CCN(C(=O)c1cccc(F)c1)CC2`, the AC50 is reported as “inactive”. In the case of `CC(C)C(=O)NCCCc1ccccc1`, the activity, negative = inhibition is reported as 2.86% [at 11.4 µM] (inactive). `O=c1[nH][nH]c(C(F)(F)F)c1C=Nc1cccc(Cl)c1` was tested, and the AC50 was “inactive”. `COC(=O)Nc1nc2ccc(Sc3ccccc3)cc2[nH]1` was tested, and the AC50 was “inactive”. With `CN(CC(=O)O)Cc1c(O)c(Cl)cc(Cl)c1Cl` the activity, negative = inhibition was -14.8% [at 11.4 µM] (inactive). `O=C(O)Cc1cc(Cl)ccc1O` was tested, and the activity, negative = inhibition was -2.24% [at 11.4 µM] (inactive). In the case of `CN(C)C(=O)c1ccc(-c2cc(Nc3ccccc3)ncn2)cc1`, the AC50 is reported as “inactive”.
